Common to all, as to experiment: protein-binding microarray (PBM); PBM: ~300 nM protein, 6 mM HEPES pH 7.8, 80 mM KCl, 0.5 mM EDTA, 0.5 mM EGTA, 6% glycerol, 35 ng/ul poly-dIdC, 1% milk, 1 h, room temperature; Ap Aiptasia and Nv Nematostella (sea anemones) / Co Capsaspora / Aq Amphimedon (sponge) / Dm Drosophila / Hu human; RHD is the Rel homology domain; high values mean tight binding
Details in all cases: dsDNA, one strand shown

The target in one test is T1, GST-Ap-NF-kB RHD (Exaiptasia pallida (Aiptasia), UniProt A0A913YAJ5 2-422).
T1 sequence: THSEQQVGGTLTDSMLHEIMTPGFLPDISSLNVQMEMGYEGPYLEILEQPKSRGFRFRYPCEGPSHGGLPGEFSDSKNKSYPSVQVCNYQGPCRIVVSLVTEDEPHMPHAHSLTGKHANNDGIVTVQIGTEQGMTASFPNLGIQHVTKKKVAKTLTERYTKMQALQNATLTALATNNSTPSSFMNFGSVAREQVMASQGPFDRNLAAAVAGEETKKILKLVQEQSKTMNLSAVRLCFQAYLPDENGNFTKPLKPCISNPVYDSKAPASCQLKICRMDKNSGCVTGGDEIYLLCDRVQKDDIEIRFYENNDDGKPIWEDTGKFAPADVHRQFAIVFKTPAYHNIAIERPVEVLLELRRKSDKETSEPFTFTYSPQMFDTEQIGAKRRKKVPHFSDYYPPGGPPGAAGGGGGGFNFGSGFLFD

Test [1] deals with T2, GST-Nv-NF-kB (Cys allele) (Nematostella vectensis, UniProt E5G601 2-411).
T2 sequence: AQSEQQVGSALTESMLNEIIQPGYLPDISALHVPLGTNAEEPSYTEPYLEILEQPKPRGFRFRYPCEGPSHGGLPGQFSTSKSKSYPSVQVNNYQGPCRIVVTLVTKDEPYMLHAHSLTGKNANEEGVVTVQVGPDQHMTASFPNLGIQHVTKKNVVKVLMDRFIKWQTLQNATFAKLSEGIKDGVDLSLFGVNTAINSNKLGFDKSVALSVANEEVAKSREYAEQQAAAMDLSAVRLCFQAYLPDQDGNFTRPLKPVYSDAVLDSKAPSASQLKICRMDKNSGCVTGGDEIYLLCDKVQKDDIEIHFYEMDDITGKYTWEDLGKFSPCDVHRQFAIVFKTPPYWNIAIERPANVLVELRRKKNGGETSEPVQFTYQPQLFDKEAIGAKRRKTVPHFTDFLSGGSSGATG

Test [2] concerns the target T3, GST-Nv-NF-kB (Ser allele) (Nematostella vectensis, UniProt A7UNT2 2-411).
T3 sequence: T2 sequence with Q21R, C66S, S207N, E215Q, V217A, E225K, A268E, D399E

In the next test the target is T4, GST-Co-NF-kB (Capsaspora owczarzaki, UniProt F1ARL5 200-546).
T4 sequence: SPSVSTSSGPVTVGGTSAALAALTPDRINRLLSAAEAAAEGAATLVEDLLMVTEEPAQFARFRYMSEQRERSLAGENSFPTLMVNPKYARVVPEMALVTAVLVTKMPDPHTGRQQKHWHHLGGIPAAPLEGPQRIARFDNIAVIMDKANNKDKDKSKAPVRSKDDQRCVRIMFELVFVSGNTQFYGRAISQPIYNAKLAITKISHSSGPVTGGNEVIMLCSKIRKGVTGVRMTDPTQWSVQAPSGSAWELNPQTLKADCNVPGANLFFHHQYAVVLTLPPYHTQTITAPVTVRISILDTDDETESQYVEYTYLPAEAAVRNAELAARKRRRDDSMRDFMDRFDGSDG

Another test addresses T5, GST-Dm-Relish (Drosophila melanogaster, UniProt Q94527 99-473).
T5 sequence: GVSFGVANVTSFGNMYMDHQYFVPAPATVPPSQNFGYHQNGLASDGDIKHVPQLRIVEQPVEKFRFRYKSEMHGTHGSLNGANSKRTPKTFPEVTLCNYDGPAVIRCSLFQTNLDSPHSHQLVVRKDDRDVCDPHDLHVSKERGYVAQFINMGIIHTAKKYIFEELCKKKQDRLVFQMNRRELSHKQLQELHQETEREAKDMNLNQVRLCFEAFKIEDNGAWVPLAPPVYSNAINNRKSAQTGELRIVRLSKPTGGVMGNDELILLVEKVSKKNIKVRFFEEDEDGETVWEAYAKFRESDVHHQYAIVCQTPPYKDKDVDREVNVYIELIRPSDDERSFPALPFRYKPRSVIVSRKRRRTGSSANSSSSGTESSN

Another test deals with T6, GST-Aq-NF-kB (Amphimedon queenslandica, UniProt A9Y5G7 2-389).
T6 sequence: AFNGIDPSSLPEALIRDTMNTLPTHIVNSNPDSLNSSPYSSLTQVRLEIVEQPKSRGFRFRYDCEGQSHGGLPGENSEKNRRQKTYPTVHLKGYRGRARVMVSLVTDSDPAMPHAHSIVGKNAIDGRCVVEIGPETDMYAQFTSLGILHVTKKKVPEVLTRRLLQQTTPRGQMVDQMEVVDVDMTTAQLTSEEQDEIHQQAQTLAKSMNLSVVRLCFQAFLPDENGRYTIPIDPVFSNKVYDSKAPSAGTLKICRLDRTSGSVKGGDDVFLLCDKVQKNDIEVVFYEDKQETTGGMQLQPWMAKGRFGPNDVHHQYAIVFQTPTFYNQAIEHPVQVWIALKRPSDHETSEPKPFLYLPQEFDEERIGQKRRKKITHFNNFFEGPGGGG

In a further test the target is GST-Hu-p50 (Homo sapiens, UniProt P19838 7-356).

Residue numbers refer to the chain shown, from its start.

Sequence of GST-Hu-p50 (P19838 7-356): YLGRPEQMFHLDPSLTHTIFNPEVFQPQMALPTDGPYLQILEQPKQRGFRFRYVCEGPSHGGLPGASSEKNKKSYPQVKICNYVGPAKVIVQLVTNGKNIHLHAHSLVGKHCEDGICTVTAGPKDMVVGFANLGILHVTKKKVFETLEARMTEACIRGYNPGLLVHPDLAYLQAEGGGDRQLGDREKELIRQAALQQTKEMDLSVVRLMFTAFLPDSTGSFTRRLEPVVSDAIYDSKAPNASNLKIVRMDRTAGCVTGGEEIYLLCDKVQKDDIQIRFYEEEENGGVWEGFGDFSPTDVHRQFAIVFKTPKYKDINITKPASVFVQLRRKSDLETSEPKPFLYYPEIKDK

Regarding “CCGATTAACATCAGGGGGTAAGATGATGTTAATCGGGTCTTGATTCGCTTGACGCTGCTG”, the binding signal with GST-Ap-NF-kB RHD came out at 3.96 z-score; in test [1], 3.13 z-score; in test [2], 3.97 z-score; with GST-Co-NF-kB it was 5.47 z-score; in the test with GST-Dm-Relish, 1.62 z-score; in the test with GST-Aq-NF-kB it was 3.34 z-score. Further, the binding signal with GST-Hu-p50 is 3.07 z-score.

Regarding “CCGATTAACATCAAGTCCCCCCATGATGTTAATCGGGTCTTGATTCGCTTGACGCTGCTG”, the binding signal with GST-Ap-NF-kB RHD came out at 5.62 z-score; in test [1], 4.07 z-score; in test [2], 3.94 z-score; in the test with GST-Co-NF-kB, 6.53 z-score; with GST-Dm-Relish, 4.21 z-score; in the test with GST-Aq-NF-kB it was 4.39 z-score. Besides, in the test with GST-Hu-p50, the binding signal came out at 3.78 z-score.

With “CCGATTAACATCAGGGGGGTACCTGATGTTAATCGGGTCTTGATTCGCTTGACGCTGCTG”, the binding signal came to 5.8 z-score with GST-Ap-NF-kB RHD; 3.31 z-score in test [1]; 3.85 z-score in test [2]; 4.86 z-score with GST-Co-NF-kB; 5.81 z-score with GST-Dm-Relish; 5.74 z-score with GST-Aq-NF-kB. Also, the binding signal with GST-Hu-p50 was 4.26 z-score.

Turning to “CCGATTAACATCAGGACTCCCCATGATGTTAATCGGGTCTTGATTCGCTTGACGCTGCTG”, the binding signal is 5.91 z-score with GST-Ap-NF-kB RHD; 3.31 z-score in test [1]; 3.6 z-score in test [2]; 3.44 z-score with GST-Co-NF-kB; 6.5 z-score with GST-Dm-Relish; 4.12 z-score with GST-Aq-NF-kB. This sequence also gave a binding signal with GST-Hu-p50 of 2.97 z-score.

With “CCGATTAACATCAGGGAATTTGATGATGTTAATCGGGTCTTGATTCGCTTGACGCTGCTG”, the binding signal with GST-Ap-NF-kB RHD amounted to 3.63 z-score; in test [1], 4.8 z-score; in test [2], 5.71 z-score; with GST-Co-NF-kB, 3.17 z-score; with GST-Dm-Relish it was 2.77 z-score; with GST-Aq-NF-kB, 3.69 z-score. The sequence further gave a binding signal with GST-Hu-p50 of 3.22 z-score.

“CCGATTAACATCAGGGACCCCCCTGATGTTAATCGGGTCTTGATTCGCTTGACGCTGCTG”: the binding signal worked out at 8.29 z-score in the test with GST-Ap-NF-kB RHD; 5.59 z-score in test [1]; 4.4 z-score in test [2]; 2.66 z-score with GST-Co-NF-kB; 9.78 z-score in the test with GST-Dm-Relish; 8.21 z-score in the test with GST-Aq-NF-kB. The same sequence had a binding signal with GST-Hu-p50 of 5.07 z-score.

With “CCGATTAACATCAAGGGGGTATCTGATGTTAATCGGGTCTTGATTCGCTTGACGCTGCTG”, the binding signal with GST-Ap-NF-kB RHD was found to be 6.66 z-score; in test [1], 4.44 z-score; in test [2], 4.28 z-score; with GST-Co-NF-kB, 3.26 z-score; in the test with GST-Dm-Relish, 3.38 z-score; with GST-Aq-NF-kB, 4.34 z-score. For the same sequence, the binding signal with GST-Hu-p50 worked out at 4.61 z-score.

For “CCGATTAACATCAGGGGGAACGATGATGTTAATCGGGTCTTGATTCGCTTGACGCTGCTG”, the binding signal came out at 5.18 z-score in the test with GST-Ap-NF-kB RHD; 4.82 z-score in test [1]; 6.18 z-score in test [2]; 7.4 z-score with GST-Co-NF-kB; 2.42 z-score with GST-Dm-Relish; 4.16 z-score with GST-Aq-NF-kB. For the same sequence, in the test with GST-Hu-p50, the binding signal was found to be 4.41 z-score.

Regarding “CCGATTAACATCAAGTTTTTCCCTGATGTTAATCGGGTCTTGATTCGCTTGACGCTGCTG”, the binding signal with GST-Ap-NF-kB RHD turned out to be 4.35 z-score; in test [1], 5.43 z-score; in test [2], 7.41 z-score; with GST-Co-NF-kB it was 5.3 z-score; with GST-Dm-Relish, 5.12 z-score; in the test with GST-Aq-NF-kB, 5.1 z-score. The sequence further showed a binding signal with GST-Hu-p50 of 4.44 z-score.

Consider “CCGATTAACATCAGAAATATCCCTGATGTTAATCGGGTCTTGATTCGCTTGACGCTGCTG”, for which the binding signal with GST-Ap-NF-kB RHD was determined as 2.4 z-score; in test [1], 2.67 z-score; in test [2] it was 2.09 z-score; in the test with GST-Co-NF-kB, 1.62 z-score; with GST-Dm-Relish it was 3.52 z-score; with GST-Aq-NF-kB, 4.26 z-score. This sequence also displayed a binding signal with GST-Hu-p50 of 3.17 z-score.

As for “CCGATTAACATCACTATATTCCCTGATGTTAATCGGGTCTTGATTCGCTTGACGCTGCTG”, the binding signal with GST-Ap-NF-kB RHD worked out at 3.08 z-score; in test [1], 3.16 z-score; in test [2] it was 3.56 z-score; in the test with GST-Co-NF-kB it was 3.19 z-score; with GST-Dm-Relish it was 1.62 z-score; in the test with GST-Aq-NF-kB it was 2.6 z-score. The binding signal with GST-Hu-p50 is 1.77 z-score.

Turning to “CCGATTAACATCAGAAAATCCCCTGATGTTAATCGGGTCTTGATTCGCTTGACGCTGCTG”, the binding signal in the test with GST-Ap-NF-kB RHD is 10.4 z-score; in test [1] it was 12 z-score; in test [2], 13.8 z-score; in the test with GST-Co-NF-kB, 4.89 z-score; with GST-Dm-Relish, 9.8 z-score; in the test with GST-Aq-NF-kB, 8.95 z-score. Further, the binding signal in the test with GST-Hu-p50 is 8.46 z-score.

Take “CCGATTAACATCACGGGGGATTATGATGTTAATCGGGTCTTGATTCGCTTGACGCTGCTG”: the binding signal was 7.59 z-score with GST-Ap-NF-kB RHD; 6.57 z-score in test [1]; 7 z-score in test [2]; 6.84 z-score with GST-Co-NF-kB; 6.41 z-score with GST-Dm-Relish; 5.87 z-score in the test with GST-Aq-NF-kB. Also, the binding signal with GST-Hu-p50 is 6.67 z-score.

As to “CCGATTAACATCAAGGAGTTCCCTGATGTTAATCGGGTCTTGATTCGCTTGACGCTGCTG”, the binding signal with GST-Ap-NF-kB RHD turned out to be 3.02 z-score; in test [1], 2.29 z-score; in test [2] it was 1.06 z-score; in the test with GST-Co-NF-kB, 1.52 z-score; with GST-Dm-Relish, 5.39 z-score; with GST-Aq-NF-kB, 4.24 z-score. Further, the binding signal with GST-Hu-p50 worked out at 2.1 z-score.

Consider “CCGATTAACATCAAACTACCCCCTGATGTTAATCGGGTCTTGATTCGCTTGACGCTGCTG”, for which the binding signal with GST-Ap-NF-kB RHD was found to be 5.45 z-score; in test [1], 4.01 z-score; in test [2] it was 4.35 z-score; with GST-Co-NF-kB, 5.82 z-score; with GST-Dm-Relish, 2.49 z-score; in the test with GST-Aq-NF-kB it was 4.3 z-score. For the same sequence, in the test with GST-Hu-p50, the binding signal came out at 4.12 z-score.

As to “CCGATTAACATCAGGGGCGTTTATGATGTTAATCGGGTCTTGATTCGCTTGACGCTGCTG”, the binding signal with GST-Ap-NF-kB RHD turned out to be 3.36 z-score; in test [1], 3.44 z-score; in test [2] it was 3.2 z-score; in the test with GST-Co-NF-kB, 1.35 z-score; with GST-Dm-Relish, 2.1 z-score; in the test with GST-Aq-NF-kB, 3.54 z-score. Further, the binding signal with GST-Hu-p50 amounted to 3.71 z-score.

Turning to “CCGATTAACATCAGGGGAAAATATGATGTTAATCGGGTCTTGATTCGCTTGACGCTGCTG”, the binding signal in the test with GST-Ap-NF-kB RHD is 6.98 z-score; in test [1] it was 8.57 z-score; in test [2] it was 11.7 z-score; in the test with GST-Co-NF-kB it was 10.2 z-score; with GST-Dm-Relish it was 4.1 z-score; in the test with GST-Aq-NF-kB, 6.25 z-score. This sequence also returned a binding signal in the test with GST-Hu-p50 of 6.72 z-score.

These data come from PMC5700166.
